CYP2C9 inh: blockers of cytochrome P450 2C9 activity – biochemical, luminescence, ADME assay, primary screen | P11712 | CYP2C9 Supersomes, luciferin-H conversion | inhibition, % at 5 µM | 20% of 96,000 active;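 active means blocking of liver enzyme CYP2C9 beyond about 50% at 5 µM, limit read from the data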
Cav32 inh: Cav3.2 calcium influx blockers – cell-based, Fluo-4 calcium fluorescence, FDSS, MLSMR library, primary screen | Cav3.2-expressing cells; stronger effect = lower value | B-score at 10 µM | Voltage-dependent T-type calcium channel subunit alpha-1H (Homo sapiens), O95180 | 4% of 100,000 active;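 active means single-dose well whose peak fluorescence ratio is a statistical outlier from its plate by either plate-standardised score or position-corrected B-score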
CYP2C19 inh: blockers of cytochrome P450 2C19 activity – biochemical, luminescence, ADME assay, primary screen; AID 778, 2007; 21% of 96,000 active; inhibition, % at 5 µM; CYP2C19 Supersomes, luciferin-H EGE luminescence, 30 min; P33261;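 active means CYP2C19 inhibition above a set limit at 5 µM in the primary screen, cut at about 50% in these data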;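 further: plate controls were negative control wells for no effect and 2.5 mM tranylcypromine positive control for full effect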
CYP2C9 activ: human CYP2C9 activators, primary screen, biochemical, luminescence; Cytochrome P450 2C9 (Homo sapiens), P11712; recombinant CYP2C9, luciferin-H conversion; stronger effect = higher value; factor 1 = untreated enzyme, 0 = blocked; activation factor at 5 µM; 1.4% of 96,000 active; AID 1024, 2008;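 active means activation factor of 2 or more for CYP2C9 at a 5 µM dose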;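 further: 0 = sulfaphenazole-blocked wells and 1 = vehicle-only wells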
CYP2C19 act: human CYP2C19 activators, primary screen, biochemical, luminescence | activation factor at 5 µM | 96,000 tested, under 10 active | recombinant CYP2C19, luciferin-H EGE luminescence; stronger effect = higher value; 0 = fully inhibited enzyme, 1 = untreated enzyme;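 active means activation factor of at least 2 at 5 µM in the primary screen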;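 further: 0 = wells with 2.5 mM tranylcypromine and 1 = vehicle-only wells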
The depositor's hits bear a star; · = no result given. Compounds with a hit are over-represented: about 27% of the library has one in this group of screens.

SMILES	CYP2C9 inh	Cav32 inh	CYP2C19 inh	CYP2C9 activ	CYP2C19 act
COc1ccccc1NC(=O)N1CCN(c2ccccc2F)CC1	-135	0.074	41	2.4*	0.6
COC(=O)c1cccc(NS(=O)(=O)c2ccc(NC(C)=O)cc2)c1C	-36	0.49	38	1.4	0.6
COc1cccc(CNC(=O)CSCc2cnn(-c3ccccc3)c2-n2cccc2)c1	94*	-5.3*	92*	0.1	0.1
CCOc1ccccc1CNC(=O)CCNC(=O)Cn1ccc2ccccc2c1=O	24	0.35	15	0.8	0.8
CC1(C)CC(=O)C=C(c2ccc3c(c2)OCO3)C1	·	-0.38	·	·	·
CCc1ccc(S(=O)(=O)NCc2cn3ccsc3n2)s1	-1	-0.8	47	1	0.5
COc1ccc(NC(=O)c2cc3c(-c4ccc(OC)c(OC)c4)nn(C)c3s2)cc1OC	74*	-0.23	57*	0.3	0.4
CCCN1C2CCCC1CC(NC(=O)c1cc(OC)c(OC)c(OC)c1)C2 (stereo unspecified)	0	0.8	2	1	1
O=S1(=O)N=C(Nc2ccc(O)c(CN3CCCCC3)c2)c2ccccc21	-18	1.1	-16	1.2	1.2
O=C(CN1C(=O)C2CC=CCC2C1=O)Nc1nnc(SCc2ccc(Cl)cc2)s1 (stereo unspecified)	-33	-4.5*	38	1.3	0.6
CCNc1ccc2c(Cl)cc(=O)oc2c1	0	·	-5	1	1
COc1cccc(C2CC(c3ccccc3OC)n3ncnc3N2)c1 (stereo unspecified)	66*	1.3	96*	0.3	0
Cc1nc(C)c(-c2csc(NCc3ccco3)n2)s1	-169	-0.23	69*	2.7*	0.3
CNC(=O)c1ccc(N(Cc2ccccc2C)S(C)(=O)=O)cc1	43	1	57*	0.6	0.4
CCN(CC)C(=O)CN(c1cccc(C(F)(F)F)c1)S(C)(=O)=O	16	1.1	47	0.8	0.5
COc1ccc(-n2c(NCCN(C)C)nc3sc4c(c3c2=O)CCCCC4)cc1	30	0.14	10	0.7	0.9
CCn1c(SCC#N)nc2c(c1=O)C1(CCCC1)Cc1ccccc1-2	89*	-6.9*	60*	0.1	0.4
Cc1ccc(OCC(=O)Nc2oc(-c3ccccc3)c(-c3ccccc3)c2C#N)cc1	·	-7.5*	·	·	·
O=C(NCCC1=CCCCC1)c1ccc(Cl)c(S(=O)(=O)N2CCOCC2)c1	60*	-0.0027	51*	0.4	0.5
COc1c(O)cccc1[C@H](O)C1CCN(CCc2ccc(F)cc2)CC1	·	0.26	·	·	·
COc1ccc(-c2nc3ccccn3c2NCc2ccc3c(c2)OCO3)cc1	·	-4*	·	·	·
Cc1cc(C)nc(/N=C/c2c(O)n(C)c(=O)n(C)c2=O)n1	-5	·	-4	1.1	1
COc1cccc2c1OC[C@@H](CO)[C@H]2N(C)C(=O)Nc1ccc(Cl)cc1Cl	-29	·	28	1.3	0.7
N#Cc1cnc(SCCc2ccccc2)nc1N	13	-1.2	49	0.9	0.5
CC1=CC2=NC(=O)CC(C)(C(=O)N(CC(=O)NC(C)(C)C)Cc3cccs3)N2C=C1 (stereo unspecified)	-3	·	3	1	1
SMILES	CYP2C9 inh	Cav32 inh	CYP2C19 inh	CYP2C9 activ	CYP2C19 act
CCN(CC)c1ccc(NS(=O)(=O)c2ccc3c(c2)oc(=O)n3C)c(C)c1	53*	-0.24	84*	0.5	0.2
CC(=O)c1cc(C)ccc1OC(=O)c1cccc2nc(C)oc12	61*	0.075	57*	0.4	0.4
O=C(COc1ccc(Br)cc1)N1CCCCCC1	31	0.44	94*	0.7	0.1
NC(=O)c1ccc(C2SCC(=O)N2Cc2ccccc2)cc1 (stereo unspecified)	16	1.4	23	0.8	0.8
Cc1ccc2nc3c(c(N)c2c1)CCN3c1ccccc1	33	-1.3	69*	0.7	0.3
c1ccc(-c2csc3nnc(SCc4ccc5c(c4)OCO5)n23)cc1	92*	-1.8	92*	0.1	0.1
Cc1cc(Nc2ccc3ccccc3c2)n2ncnc2n1	12	-0.28	-10	0.9	1.1
Cc1ccc(C(O)c2ccncc2)cc1 (stereo unspecified)	78*	-0.04	72*	0.2	0.3
CCC(c1nnnn1CC1CCCO1)N(CCN1CCOCC1)Cc1cc2cc(C)ccc2[nH]c1=O (stereo unspecified)	-12	0.36	-14	1.1	1.1
COc1ccc(CCNC(=O)CCN2C(=O)COc3ccccc32)cc1OC	24	0.55	82*	0.8	0.2
CCOC(=O)Cc1csc(NC(=O)CSc2nnc(-c3ccc(OC)cc3)n2C)n1	59*	1.4	30	0.4	0.7
Cc1[nH]n(-c2ccc([N+](=O)[O-])cc2)c(=O)c1C=NCCN1CCN(C(=O)c2cccc(F)c2)CC1	48	-0.02	33	0.5	0.7
COC(=O)C1=C(N)Oc2cc(C)n(CCc3ccccc3)c(=O)c2C1c1cccnc1 (stereo unspecified)	85*	-0.81	92*	0.1	0.1
CCCCn1c(-c2nn(C)cc2Cl)n[nH]c1=S	21	0.25	52*	0.8	0.5
O=C(NN=C1CCCC1)C(=O)Nc1cccc(C(F)(F)F)c1	-22	0.082	3	1.2	1
O=Cc1ccc(N2CCCC2)c(F)c1	12	1.1	49	0.9	0.5
COC(=O)c1ccccc1N(C)S(C)(=O)=O	-10	-0.17	-5	1.1	1.1
CS(=O)(=O)N(CC(=O)NCc1ccncc1)Cc1ccc(Cl)cc1	94*	-0.11	99*	0.1	0
S=C(Nc1ccc(Cl)cc1Cl)Nc1ccccc1Oc1ccccc1	-11	-2.8	-14	1.1	1.1
CCN(Cc1ccccc1)S(=O)(=O)c1ccc2oc(C(=O)O)c(C)c2c1	98*	0.57	2	0	1
CCCOc1ccc(CCN2CCC(=O)NC2=O)cc1C	23	0.059	24	0.8	0.8
CCOC(=O)c1nnn(-c2nonc2N)c1CN1CCc2ccccc2C1	58*	-2.1	8	0.4	0.9
CSc1nc(C)cc(C)c1S(=O)(=O)c1ccccc1C	-190	-6.5*	12	2.9*	0.9
O=C(NC1CCCCCC1)C1C2C=CC3(CN(Cc4cccnc4)C(=O)C13)O2 (stereo unspecified)	6	-0.84	3	0.9	1
O=C(OCn1nnc2ccccc2c1=O)C1CCN(S(=O)(=O)c2cccs2)CC1	·	1.6	·	·	·
CC(C)NC(=O)CC(c1ccccc1)c1cc(Br)ccc1O (stereo unspecified)	90*	-3.3	95*	0.1	0
O=S(=O)(Nc1ccc2c(c1)CCC2)c1cccs1	83*	-5.6*	99*	0.2	0
COC(=O)C1=C(C(=O)OC)[C@@H]2N(Cc3ccccc3)c3ccccc3[C@@]23C[C@@H](CO)N(C(=O)NC2CCCC2)C3=N1	·	-0.53	·	·	·

Bioassay records from PubChem BioAssay.
